# According to the supplement of paper PMC10849652:
# Targets with a hit are over-represented here; the source holds about 7,900 in all. About 0.6% of all pairs of compound and target were hits. Values without a mark were called inactive.
# How the values were obtained:
# Experiment in all cases: log2 fold change, soluble protein after heating vs DMSO (PISA); higher = thermal stabilisation; K562 cells, 10 uM, 30 min; active = over 0.2 and 3.5 SD of the protein, either way, in both replicates (recomputed)
# [1] = compound: CS(=O)(=O)c1ccc(-c2cnc(N)c(C(=O)Nc3ccccc3)n2)cc1
# Procedure, shortened: (§1)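 K562 cells at 2×10^6 cells/mL were given 10 μM compound for 30 min. Aliquots then went through 3 min of heating across 48°C-58°C, were pooled, and were extracted in PBS with 0.5% NP-40 at 4°C, and the supernatant after 21,000xg for 90 min was quantified by TMTpro 16plex LC-MS/MS with channel sums equalised. Thermal stability relative to control samples, from duplicates, is given as log2 fold change.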
# [2] = compound: C[C@@H](Oc1cc(-c2cnn(C3CCNCC3)c2)cnc1N)c1c(Cl)ccc(F)c1Cl [crizotinib]
# Procedure, shortened: as §1
# [3] = compound: C[C@H](C1=CC=C(C=C1)C(=O)NC2=C3C=CNC3=NC=C2)N
# Procedure, shortened: as §1
# [4] = compound: C[C@H](Nc1ncnc2nc[nH]c12)c1cc2cccc(Cl)c2c(=O)n1-c1ccccc1 [duvelisib]
# Procedure, shortened: as §1
# [5] = compound: Cc1cc(Nc2cc(CN3CCOCC3)c3nc(C)c(Cc4ccc(Cl)cc4F)n3n2)n[nH]1 [gandotinib]
# Procedure, shortened: as §1
# [6] = compound: Cc1cc(Nc2cc(N3CCN(C)CC3)nc(Sc3ccc(NC(=O)C4CC4)cc3)n2)n[nH]1 [tozasertib]
# Procedure, shortened: as §1
# [7] = compound: Cc1cc(SCc2sc(-c3ccc(C(F)(F)F)cc3)nc2C)ccc1OCC(=O)O
# Procedure, shortened: as §1
# [8] = compound: Cc1ccc(-n2nc(C(C)(C)C)cc2NC(=O)Nc2ccc(OCCN3CCOCC3)c3ccccc23)cc1 [doramapimod]
# Procedure, shortened: as §1
# [9] = compound: Cc1ccc(C(=O)N(CCCN)[C@@H](c2nc3cc(Cl)ccc3c(=O)n2Cc2ccccc2)C(C)C)cc1 [ispinesib]
# Procedure, shortened: as §1
# [10] = compound: Cc1ccc(NC(=O)c2ccc(CN3CC[C@H](N(C)C)C3)c(C(F)(F)F)c2)cc1Nc1nccc(-c2cncnc2)n1 [bafetinib]
# Procedure, shortened: as §1
# [11] = compound: Cc1cccc(CC(=O)N2CCc3c2ccc(-c2cn(C)c4ncnc(N)c24)c3F)n1
# Procedure, shortened: as §1
# [12] = compound: Cc1nc(Nc2ncc(C(=O)Nc3c(C)cccc3Cl)s2)cc(N2CCN(CCO)CC2)n1 [dasatinib]
# Procedure, shortened: as §1
# [13] = compound: Cn1cc(-c2ccc3c(c2)CCN3C(=O)Cc2cccc(C(F)(F)F)c2)c2c(N)ncnc21
# Procedure, shortened: as §1
# [14] = compound: Cn1cc(-c2ccc3nnc(C(F)(F)c4ccc5ncccc5c4)n3n2)cn1
# Procedure, shortened: as §1
# [15] = compound: Cn1cncc1[C@@](N)(c1ccc(Cl)cc1)c1ccc2c(c1)c(-c1cccc(Cl)c1)cc(=O)n2C [tipifarnib]
# Procedure, shortened: as §1
# [16] = compound: C[C@@H]1COCCN1C2=NC(=NC(=C2)C3(CC3)S(=O)(=O)C)C4=C5C=CNC5=CC=C4
# Procedure, shortened: as §1
# [17] = compound: Cc1cn(-c2cc(NC(=O)c3ccc(C)c(Nc4nccc(-c5cccnc5)n4)c3)cc(C(F)(F)F)c2)cn1 [nilotinib]
# Procedure, shortened: as §1
# [18] = compound: Cc1nc(Nc2n[nH]c3c2CN(C(=O)N[C@H](CN(C)C)c2ccccc2)C3(C)C)c2sccc2n1
# Procedure, shortened: as §1
# [19] = compound: Cc1ncc(-c2ccnc(Nc3ccc(S(C)(=O)=O)cc3)n2)n1C(C)C
# Procedure, shortened: as §1
# [20] = compound: FC(F)(F)c1ccc(/C=C/c2nc(COc3ccc(CCCCn4ccnn4)cc3)co2)cc1 [mubritinib]
# Procedure, shortened: as §1
# Sequence of UniProt Q14790 (Q14790 whole entry, looked up): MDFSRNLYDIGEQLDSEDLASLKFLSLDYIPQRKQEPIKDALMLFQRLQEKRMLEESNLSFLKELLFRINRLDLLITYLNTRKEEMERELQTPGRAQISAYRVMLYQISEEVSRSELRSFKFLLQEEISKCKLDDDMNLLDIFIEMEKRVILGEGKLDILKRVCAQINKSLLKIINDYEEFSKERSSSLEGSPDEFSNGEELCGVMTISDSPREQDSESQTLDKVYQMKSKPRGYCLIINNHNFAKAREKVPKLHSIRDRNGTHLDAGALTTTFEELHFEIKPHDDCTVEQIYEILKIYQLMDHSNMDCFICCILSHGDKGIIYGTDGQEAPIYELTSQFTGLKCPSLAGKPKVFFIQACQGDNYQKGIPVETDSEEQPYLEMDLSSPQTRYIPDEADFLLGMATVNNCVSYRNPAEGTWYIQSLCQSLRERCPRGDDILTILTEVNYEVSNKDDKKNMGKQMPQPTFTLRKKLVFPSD
# Sequence of UniProt Q9BWU1 (Q9BWU1 whole entry, looked up): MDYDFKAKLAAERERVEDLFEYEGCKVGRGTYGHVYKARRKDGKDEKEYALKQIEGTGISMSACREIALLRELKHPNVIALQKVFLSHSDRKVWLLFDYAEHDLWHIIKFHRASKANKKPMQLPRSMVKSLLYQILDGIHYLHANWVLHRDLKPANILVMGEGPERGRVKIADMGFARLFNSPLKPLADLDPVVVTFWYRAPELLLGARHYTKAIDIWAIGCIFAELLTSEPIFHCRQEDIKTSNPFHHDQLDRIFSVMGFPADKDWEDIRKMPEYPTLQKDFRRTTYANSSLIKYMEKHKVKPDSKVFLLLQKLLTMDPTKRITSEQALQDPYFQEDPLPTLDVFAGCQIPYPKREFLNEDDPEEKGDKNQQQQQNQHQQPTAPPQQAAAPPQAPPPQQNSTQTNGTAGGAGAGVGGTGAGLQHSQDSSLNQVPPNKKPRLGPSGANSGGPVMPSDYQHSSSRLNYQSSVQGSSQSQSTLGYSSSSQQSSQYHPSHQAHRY
# Sequence of UniProt Q00536 (Q00536 whole entry, looked up): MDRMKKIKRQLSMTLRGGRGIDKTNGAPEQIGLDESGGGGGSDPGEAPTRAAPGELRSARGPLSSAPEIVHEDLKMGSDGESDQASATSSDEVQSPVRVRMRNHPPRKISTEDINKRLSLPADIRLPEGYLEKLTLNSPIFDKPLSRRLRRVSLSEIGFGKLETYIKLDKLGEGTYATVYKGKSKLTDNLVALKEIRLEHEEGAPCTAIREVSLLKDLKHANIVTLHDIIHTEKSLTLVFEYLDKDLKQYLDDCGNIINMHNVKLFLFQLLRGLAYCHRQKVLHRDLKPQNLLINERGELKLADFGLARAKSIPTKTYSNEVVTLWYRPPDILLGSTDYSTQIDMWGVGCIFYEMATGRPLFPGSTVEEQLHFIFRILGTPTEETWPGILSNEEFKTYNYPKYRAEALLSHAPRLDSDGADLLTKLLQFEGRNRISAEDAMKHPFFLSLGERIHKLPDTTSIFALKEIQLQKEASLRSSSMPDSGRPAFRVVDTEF
# Sequence of UniProt Q00537 (Q00537 whole entry, looked up): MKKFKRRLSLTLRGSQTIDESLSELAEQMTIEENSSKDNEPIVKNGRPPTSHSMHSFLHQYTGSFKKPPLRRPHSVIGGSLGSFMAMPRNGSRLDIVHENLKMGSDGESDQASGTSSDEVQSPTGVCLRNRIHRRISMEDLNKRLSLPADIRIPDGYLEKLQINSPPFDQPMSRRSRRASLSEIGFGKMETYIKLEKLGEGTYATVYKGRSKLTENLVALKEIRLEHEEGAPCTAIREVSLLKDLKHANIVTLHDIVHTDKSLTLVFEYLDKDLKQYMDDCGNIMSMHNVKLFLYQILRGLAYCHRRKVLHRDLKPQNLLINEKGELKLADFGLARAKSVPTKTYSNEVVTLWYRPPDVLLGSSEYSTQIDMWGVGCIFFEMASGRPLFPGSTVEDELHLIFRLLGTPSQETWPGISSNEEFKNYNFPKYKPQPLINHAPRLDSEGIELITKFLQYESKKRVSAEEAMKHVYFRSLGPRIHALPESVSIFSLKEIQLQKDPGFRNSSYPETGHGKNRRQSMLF
# Sequence of UniProt Q6UUV9 (Q6UUV9 whole entry, looked up): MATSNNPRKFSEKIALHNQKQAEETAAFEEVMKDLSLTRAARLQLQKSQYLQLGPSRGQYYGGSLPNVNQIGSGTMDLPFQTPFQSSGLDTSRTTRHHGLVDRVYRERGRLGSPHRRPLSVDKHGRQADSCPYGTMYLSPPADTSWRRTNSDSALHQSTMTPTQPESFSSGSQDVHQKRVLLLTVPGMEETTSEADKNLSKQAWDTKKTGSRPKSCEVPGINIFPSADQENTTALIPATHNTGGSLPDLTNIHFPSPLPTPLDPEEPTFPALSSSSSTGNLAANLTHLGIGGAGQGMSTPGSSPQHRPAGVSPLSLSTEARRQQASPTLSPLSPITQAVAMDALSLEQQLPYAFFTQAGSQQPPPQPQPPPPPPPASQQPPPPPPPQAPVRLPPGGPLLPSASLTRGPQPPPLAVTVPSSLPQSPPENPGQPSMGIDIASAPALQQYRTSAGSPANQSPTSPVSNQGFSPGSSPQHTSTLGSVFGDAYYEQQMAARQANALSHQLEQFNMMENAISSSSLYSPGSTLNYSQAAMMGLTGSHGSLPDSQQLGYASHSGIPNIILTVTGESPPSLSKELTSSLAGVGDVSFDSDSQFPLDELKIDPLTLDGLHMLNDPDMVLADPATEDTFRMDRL
# Sequence of UniProt Q53ET0 (Q53ET0 whole entry, looked up): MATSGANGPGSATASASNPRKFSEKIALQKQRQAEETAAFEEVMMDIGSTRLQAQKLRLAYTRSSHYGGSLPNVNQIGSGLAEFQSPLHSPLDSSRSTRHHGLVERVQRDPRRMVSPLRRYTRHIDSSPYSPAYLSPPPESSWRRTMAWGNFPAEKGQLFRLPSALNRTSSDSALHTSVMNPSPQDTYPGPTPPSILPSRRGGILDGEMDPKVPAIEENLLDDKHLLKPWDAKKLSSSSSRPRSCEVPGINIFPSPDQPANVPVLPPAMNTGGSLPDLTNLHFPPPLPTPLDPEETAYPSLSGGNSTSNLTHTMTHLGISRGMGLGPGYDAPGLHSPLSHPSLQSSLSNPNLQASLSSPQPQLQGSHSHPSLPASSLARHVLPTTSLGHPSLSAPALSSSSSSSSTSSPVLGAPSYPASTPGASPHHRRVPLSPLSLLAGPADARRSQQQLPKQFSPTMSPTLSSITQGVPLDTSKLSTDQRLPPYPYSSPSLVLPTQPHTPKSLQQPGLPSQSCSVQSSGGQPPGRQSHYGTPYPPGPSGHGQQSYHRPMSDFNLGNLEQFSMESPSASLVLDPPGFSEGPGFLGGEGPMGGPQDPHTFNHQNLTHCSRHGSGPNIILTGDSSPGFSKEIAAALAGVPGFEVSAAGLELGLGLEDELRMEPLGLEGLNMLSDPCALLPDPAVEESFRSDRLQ
# Sequence of UniProt Q13111 (Q13111 whole entry, looked up): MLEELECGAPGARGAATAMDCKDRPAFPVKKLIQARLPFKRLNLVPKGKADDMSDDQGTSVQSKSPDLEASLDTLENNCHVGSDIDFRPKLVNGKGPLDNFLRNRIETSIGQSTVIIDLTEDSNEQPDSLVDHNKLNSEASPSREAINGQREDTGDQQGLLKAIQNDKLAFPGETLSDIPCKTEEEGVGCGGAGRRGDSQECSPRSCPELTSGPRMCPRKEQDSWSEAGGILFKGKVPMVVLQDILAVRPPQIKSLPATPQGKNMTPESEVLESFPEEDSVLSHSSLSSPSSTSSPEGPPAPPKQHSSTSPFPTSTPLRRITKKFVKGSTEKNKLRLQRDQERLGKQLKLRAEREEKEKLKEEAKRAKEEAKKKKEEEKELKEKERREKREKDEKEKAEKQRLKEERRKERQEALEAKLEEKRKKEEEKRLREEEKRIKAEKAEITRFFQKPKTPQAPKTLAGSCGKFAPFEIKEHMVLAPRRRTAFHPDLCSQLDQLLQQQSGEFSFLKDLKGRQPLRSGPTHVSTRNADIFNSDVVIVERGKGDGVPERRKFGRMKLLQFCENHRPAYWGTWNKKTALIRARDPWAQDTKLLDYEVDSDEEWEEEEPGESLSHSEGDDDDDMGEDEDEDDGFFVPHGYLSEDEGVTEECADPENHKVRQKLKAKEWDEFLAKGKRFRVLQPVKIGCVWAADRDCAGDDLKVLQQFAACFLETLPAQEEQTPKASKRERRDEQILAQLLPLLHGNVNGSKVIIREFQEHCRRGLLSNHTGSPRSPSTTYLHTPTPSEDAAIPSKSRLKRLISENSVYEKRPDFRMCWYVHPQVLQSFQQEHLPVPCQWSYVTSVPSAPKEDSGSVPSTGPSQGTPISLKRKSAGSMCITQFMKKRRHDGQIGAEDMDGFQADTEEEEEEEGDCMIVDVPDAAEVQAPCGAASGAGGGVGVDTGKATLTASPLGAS
# Sequence of UniProt Q9NRR8 (Q9NRR8 whole entry, looked up): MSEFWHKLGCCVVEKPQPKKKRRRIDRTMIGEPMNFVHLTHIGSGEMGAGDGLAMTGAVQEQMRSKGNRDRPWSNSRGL
# Sequence of UniProt Q5BKX5 (Q5BKX5 whole entry, looked up): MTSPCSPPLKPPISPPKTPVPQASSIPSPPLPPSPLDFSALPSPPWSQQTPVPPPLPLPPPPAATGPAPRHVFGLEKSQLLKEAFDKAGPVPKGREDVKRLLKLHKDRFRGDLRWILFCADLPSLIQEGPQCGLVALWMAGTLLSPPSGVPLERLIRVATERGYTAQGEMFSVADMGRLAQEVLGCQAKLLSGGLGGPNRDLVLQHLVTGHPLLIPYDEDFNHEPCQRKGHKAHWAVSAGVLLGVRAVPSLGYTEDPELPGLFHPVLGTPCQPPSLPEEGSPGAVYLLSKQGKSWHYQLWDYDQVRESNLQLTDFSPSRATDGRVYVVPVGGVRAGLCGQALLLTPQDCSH
# Sequence of UniProt Q13901 (Q13901 whole entry, looked up): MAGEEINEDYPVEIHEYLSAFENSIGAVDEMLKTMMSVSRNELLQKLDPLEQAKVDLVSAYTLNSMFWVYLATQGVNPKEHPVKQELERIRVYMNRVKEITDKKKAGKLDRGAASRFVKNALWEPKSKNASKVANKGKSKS
Target,log2 fold change [1],log2 fold change [2],log2 fold change [3],log2 fold change [4],log2 fold change [5],log2 fold change [6],log2 fold change [7],log2 fold change [8],log2 fold change [9],log2 fold change [10],log2 fold change [11],log2 fold change [12],log2 fold change [13],log2 fold change [14],log2 fold change [15],log2 fold change [16],log2 fold change [17],log2 fold change [18],log2 fold change [19],log2 fold change [20]
CENPE (UniProt Q02224),0.231,-0.018,-0.908,-0.563,0.052,-0.155,0.24,0.108,-0.321,0.143,0.069,-0.35,0.14,-0.123,-0.033,,,,,
CHAF1A (UniProt Q13111),-0.015,0.058,0.15,0.051,-0.035,,-0.04,0.025,-0.098,-0.154,-0.04,0.016,0.006,0.002,0.015,-0.058,0.053,0.047,-0.074,0.034
CHST11 (UniProt Q9NPF2),0.056,-0.106,0.019,,0.029,-0.033,,0.087,-0.068,-0.01,-0.117,,0.039,-0.249,-0.012,-0.037,0.049,-0.026,0.008,-0.064
CDK17 isoform 2 (UniProt Q00537),0.087,-0.082,0.076,-0.006,0.057,,0.126,0.028,,0.117,0.039,-0.171,-0.07,,0.037,-0.035,,,,-0.04
CDCA2 (UniProt Q69YH5),0.161,0.025,-0.021,,0.098,-0.159,,0.088,-0.04,,-0.065,,0.159,-0.215,0.182,0.041,0.164,-0.114,0.042,-0.256
CCDC57 (UniProt Q2TAC2),-0.026,0.06,0.139,,,0.04,,-0.035,-0.034,-0.025,,,0.068,-0.021,-0.023,0.065,-0.044,-0.023,-0.021,0.031
CDC42SE1 (UniProt Q9NRR8),0,-0.099,-0.031,0.029,,-0.106,-0.04,-0.06,-0.341,-0.37,,-0.022,0.107,-0.002,-0.01,0.16,0.055,0.055,-0.155,-0.065
COPS3 isoform 2 (UniProt Q9UNS2),0.054,0.046,,,-0.084,-0.165,,0.028,-0.371,-0.19,-0.295,,,0.418,0.029,0.116,-0.041,0.227,-0.194,0.138
COMMD1 (UniProt Q8N668),-0.108,-0.022,,,0.42 (active),-0.049,,0.009,-0.112,-0.162,-0.085,,,-0.087,-0.016,-0.092,0.009,-0.179,-0.057,-0.069
CRTC2 (UniProt Q53ET0),-0.02,-0.077,,,,-0.057,,0.062,0.012,-0.035,,,,-0.081,-0.092,0.08,0.038,0.01,-0.094,0.022
CRLS1 (UniProt Q9UJA2),-0.228,0.02,-0.047,-0.025,-0.083,0,0.05,0.023,,,0.012,0.101,-0.002,,-0.138,,0.01,-0.064,0.056,0.007
CDK4 (UniProt P11802),0.108,-0.108,0.377,0.104,,,0.021,0.079,0.094,0.022,,-0.056,-0.084,-0.117,0.046,-0.152,-0.121,-0.042,0.031,0.054
CRTC1 isoform 2 (UniProt Q6UUV9),-0.068,-0.016,,0.139,0.008,-0.004,-0.076,0.005,-0.11,0.021,-0.093,-0.034,,-0.079,-0.267,0.192,,,,
CAB39L (UniProt Q9H9S4),0.13,0.036,,-0.014,0.448 (active),0.03,0.053,0.024,-0.031,-0.055,-0.041,-0.255,,-0.032,0.042,-0.01,,,,
CDK19 (UniProt Q9BWU1),0.042,,0.401,-0.089,-0.051,-0.197,0.034,,0.291,,-0.014,0.101,-0.01,-0.054,-0.045,0.03,-0.266,0.297,0.338,0.112
CASP8 isoform 9 (UniProt Q14790),0.007,-0.02,,0.104,-0.07,0.181,-0.007,0.072,-0.151,0.072,0.093,-0.039,,-0.066,-0.094,-0.013,-0.183,0.018,0.069,-0.095
C1D (UniProt Q13901),-0.073,0.06,,,0.01,0.005,,-0.089,0.007,-0.026,-0.013,,,0.018,0.151,-0.107,0.059,-0.074,-0.027,0.132
C19orf54 (UniProt Q5BKX5),-0.026,0.025,0.127,0.072,-0.073,0.006,0.032,-0.061,-0.091,,0.007,-0.175,0.03,0.14,0.013,0.182,,,,
CDK16 isoform 2 (UniProt Q00536),0.03,-0.036,-0.07,0.058,0.436 (active),,0.096,-0.022,-0.046,0.038,-0.047,0,-0.014,0.013,-0.072,0.06,0.013,0.619 (active),0.679 (active),0.035
